In article PMC7862700, “An all-to-all approach to the identification of sequence-specific readers for epigenetic DNA modifications on cytosine”:

Experiments:
Experiment in all cases: DAPPL (digital affinity profiling via proximity ligation, sequencing); 10 mM Tris-HCl pH 7.5, 50 mM NaCl, 1 mM DTT, 4% glycerol, room temperature, 30 min; GST-TFs on glutathione beads, 16-mer random dsDNA library, 0.1% formaldehyde crosslink after washing; high values mean tight binding
[1] = target: T1, FLI1 (Homo sapiens, UniProt Q01543 1-452); settings: protein: recombinant; tags: N-terminal GST; dsDNA, one strand shown
T1 sequence: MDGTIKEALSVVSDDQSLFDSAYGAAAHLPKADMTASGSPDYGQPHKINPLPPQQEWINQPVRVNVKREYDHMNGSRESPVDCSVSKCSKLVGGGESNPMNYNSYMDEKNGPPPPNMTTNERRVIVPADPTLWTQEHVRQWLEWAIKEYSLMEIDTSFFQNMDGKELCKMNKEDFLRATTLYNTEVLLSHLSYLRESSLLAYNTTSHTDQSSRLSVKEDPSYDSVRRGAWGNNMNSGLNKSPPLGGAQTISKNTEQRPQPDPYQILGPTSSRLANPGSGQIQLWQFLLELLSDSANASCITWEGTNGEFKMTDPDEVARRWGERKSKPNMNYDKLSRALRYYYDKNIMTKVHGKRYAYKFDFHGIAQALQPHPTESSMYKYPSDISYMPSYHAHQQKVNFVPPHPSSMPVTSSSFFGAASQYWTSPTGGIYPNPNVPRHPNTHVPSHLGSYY
Outline: (§1)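 Human transcription factors were made in yeast as GST fusions, captured on glutathione beads and barcoded with DNA. With a tag-only sample included, the pool was incubated with 200 nmole of a random double-stranded 16-mer DNA library in Tris/NaCl/DTT/glycerol buffer at room temperature for 30 min, then crosslinked with 0.1% formaldehyde after washing, ligated by proximity, amplified and sequenced. For binding signal, each hexamer's read frequency for a factor is divided by its frequency for the tag-only sample.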

[2] = target: T2, ELK1 (Homo sapiens, UniProt P19419 1-428); settings: protein: recombinant; tags: N-terminal GST; dsDNA, one strand shown
T2 sequence: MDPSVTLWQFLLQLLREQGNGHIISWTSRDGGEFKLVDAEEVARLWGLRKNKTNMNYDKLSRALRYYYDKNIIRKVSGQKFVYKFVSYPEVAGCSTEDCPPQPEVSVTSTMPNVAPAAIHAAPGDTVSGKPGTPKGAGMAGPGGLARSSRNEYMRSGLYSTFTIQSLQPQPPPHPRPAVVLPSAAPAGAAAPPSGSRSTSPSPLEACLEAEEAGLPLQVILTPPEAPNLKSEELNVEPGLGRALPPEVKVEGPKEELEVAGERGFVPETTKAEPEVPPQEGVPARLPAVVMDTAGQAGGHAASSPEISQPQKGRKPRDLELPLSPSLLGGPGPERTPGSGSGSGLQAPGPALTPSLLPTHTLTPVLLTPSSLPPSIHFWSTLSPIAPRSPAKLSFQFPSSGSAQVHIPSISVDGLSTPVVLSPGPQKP
Outline: as §1

[3] = target: T3, GABPA (Homo sapiens, UniProt Q06546 1-454); settings: protein: recombinant; tags: N-terminal GST; dsDNA, one strand shown
T3 sequence: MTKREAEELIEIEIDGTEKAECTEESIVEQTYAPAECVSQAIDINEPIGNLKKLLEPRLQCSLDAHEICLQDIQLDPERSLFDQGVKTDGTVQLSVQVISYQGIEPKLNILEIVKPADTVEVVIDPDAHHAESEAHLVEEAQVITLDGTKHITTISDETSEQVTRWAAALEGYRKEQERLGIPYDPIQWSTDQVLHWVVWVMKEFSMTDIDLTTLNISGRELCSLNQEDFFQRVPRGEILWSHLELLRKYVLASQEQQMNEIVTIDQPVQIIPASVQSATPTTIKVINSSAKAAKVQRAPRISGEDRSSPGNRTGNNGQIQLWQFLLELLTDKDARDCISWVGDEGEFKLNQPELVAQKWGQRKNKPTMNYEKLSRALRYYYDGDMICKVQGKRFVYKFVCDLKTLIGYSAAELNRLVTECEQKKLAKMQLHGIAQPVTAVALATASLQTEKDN
Outline: as §1

[4] = target: T4, ERG (Homo sapiens, UniProt P11308 1-479); settings: protein: recombinant; tags: N-terminal GST; dsDNA, one strand shown
T4 sequence: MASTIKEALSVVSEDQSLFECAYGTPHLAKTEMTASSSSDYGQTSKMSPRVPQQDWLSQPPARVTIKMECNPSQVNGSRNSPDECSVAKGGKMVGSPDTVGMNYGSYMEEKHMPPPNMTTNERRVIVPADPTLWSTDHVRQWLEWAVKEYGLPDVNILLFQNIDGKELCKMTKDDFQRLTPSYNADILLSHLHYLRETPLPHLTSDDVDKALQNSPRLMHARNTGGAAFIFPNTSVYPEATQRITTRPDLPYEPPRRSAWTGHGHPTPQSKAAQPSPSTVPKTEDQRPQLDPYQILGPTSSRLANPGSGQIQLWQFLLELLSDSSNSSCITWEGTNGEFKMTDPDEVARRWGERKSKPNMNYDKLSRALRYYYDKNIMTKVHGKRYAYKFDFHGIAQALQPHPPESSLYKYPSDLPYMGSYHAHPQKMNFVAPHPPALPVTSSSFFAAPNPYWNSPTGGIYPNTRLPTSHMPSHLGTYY
Outline: as §1

[5] = target: ELF1 (Homo sapiens, UniProt P32519 1-619); settings: protein: recombinant; tags: N-terminal GST; dsDNA, one strand shown
Outline: as §1

[6] = target: T5, EHF (Homo sapiens, UniProt Q9NZC4 1-300); settings: protein: recombinant; tags: N-terminal GST; dsDNA, one strand shown
T5 sequence: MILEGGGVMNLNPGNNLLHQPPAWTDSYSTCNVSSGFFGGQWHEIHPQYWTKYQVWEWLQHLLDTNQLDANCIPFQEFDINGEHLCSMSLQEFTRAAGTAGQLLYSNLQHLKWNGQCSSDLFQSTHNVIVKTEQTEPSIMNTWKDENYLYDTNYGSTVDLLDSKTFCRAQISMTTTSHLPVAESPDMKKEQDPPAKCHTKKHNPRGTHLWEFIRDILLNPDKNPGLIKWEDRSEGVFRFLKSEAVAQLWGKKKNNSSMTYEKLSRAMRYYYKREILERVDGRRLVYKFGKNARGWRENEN
Outline: as §1

[7] = target: SPI1 (Homo sapiens, UniProt P17947 1-270); settings: protein: recombinant; tags: N-terminal GST; dsDNA, one strand shown
Outline: as §1

[8] = target: SPIB (Homo sapiens, UniProt Q01892 1-262); settings: protein: recombinant; tags: N-terminal GST; dsDNA, one strand shown
Outline: as §1

[9] = target: T6, ELK3 (Homo sapiens, UniProt P41970 1-407); settings: protein: recombinant; tags: N-terminal GST; dsDNA, one strand shown
T6 sequence: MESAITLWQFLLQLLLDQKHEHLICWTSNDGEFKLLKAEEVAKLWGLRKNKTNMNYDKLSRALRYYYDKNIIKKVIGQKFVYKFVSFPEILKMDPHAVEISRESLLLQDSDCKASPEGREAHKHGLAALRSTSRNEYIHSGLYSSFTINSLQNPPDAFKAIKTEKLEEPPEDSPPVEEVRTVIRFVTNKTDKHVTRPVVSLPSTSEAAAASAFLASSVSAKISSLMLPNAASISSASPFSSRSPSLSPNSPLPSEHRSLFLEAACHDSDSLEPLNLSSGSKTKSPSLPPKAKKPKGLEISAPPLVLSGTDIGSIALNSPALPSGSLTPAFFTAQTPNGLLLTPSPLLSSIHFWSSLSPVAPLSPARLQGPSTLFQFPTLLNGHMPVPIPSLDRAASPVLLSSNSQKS
Outline: as §1

[10] = target: T7, FEV (Homo sapiens, UniProt Q99581 1-238); settings: protein: recombinant; tags: N-terminal GST; dsDNA, one strand shown
T7 sequence: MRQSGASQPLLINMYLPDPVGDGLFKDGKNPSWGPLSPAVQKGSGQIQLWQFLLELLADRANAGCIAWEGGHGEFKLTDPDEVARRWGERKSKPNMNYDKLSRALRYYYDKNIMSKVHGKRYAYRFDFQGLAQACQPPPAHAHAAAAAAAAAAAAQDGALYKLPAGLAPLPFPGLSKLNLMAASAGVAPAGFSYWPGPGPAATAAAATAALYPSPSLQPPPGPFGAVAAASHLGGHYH
Outline: as §1

[11] = target: ETV5 (Homo sapiens, UniProt P41161 1-510); settings: protein: recombinant; tags: N-terminal GST; dsDNA, one strand shown
Outline: as §1

[12] = target: HSF1 (Homo sapiens, UniProt Q00613 1-529); settings: protein: recombinant; tags: N-terminal GST; chain copies: 3; dsDNA, one strand shown
Outline: as §1

[13] = target: T8, SPIC (Homo sapiens, UniProt Q8N5J4 1-248); settings: protein: recombinant; tags: N-terminal GST; dsDNA, one strand shown
T8 sequence: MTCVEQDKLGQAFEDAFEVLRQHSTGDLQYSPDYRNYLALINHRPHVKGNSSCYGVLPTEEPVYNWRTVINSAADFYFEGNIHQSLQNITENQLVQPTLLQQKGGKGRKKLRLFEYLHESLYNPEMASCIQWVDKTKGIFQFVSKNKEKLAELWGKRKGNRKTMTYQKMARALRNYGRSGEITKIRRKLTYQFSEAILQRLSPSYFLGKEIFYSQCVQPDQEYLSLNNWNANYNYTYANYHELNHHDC
Outline: as §1

[14] = target: ELF4 (Homo sapiens, UniProt Q99607 1-663); settings: protein: recombinant; tags: N-terminal GST; dsDNA, one strand shown
Outline: as §1

[15] = target: T9, ELK4 (Homo sapiens, UniProt P28324-2 1-405); settings: protein: recombinant; tags: N-terminal GST; dsDNA, one strand shown
T9 sequence: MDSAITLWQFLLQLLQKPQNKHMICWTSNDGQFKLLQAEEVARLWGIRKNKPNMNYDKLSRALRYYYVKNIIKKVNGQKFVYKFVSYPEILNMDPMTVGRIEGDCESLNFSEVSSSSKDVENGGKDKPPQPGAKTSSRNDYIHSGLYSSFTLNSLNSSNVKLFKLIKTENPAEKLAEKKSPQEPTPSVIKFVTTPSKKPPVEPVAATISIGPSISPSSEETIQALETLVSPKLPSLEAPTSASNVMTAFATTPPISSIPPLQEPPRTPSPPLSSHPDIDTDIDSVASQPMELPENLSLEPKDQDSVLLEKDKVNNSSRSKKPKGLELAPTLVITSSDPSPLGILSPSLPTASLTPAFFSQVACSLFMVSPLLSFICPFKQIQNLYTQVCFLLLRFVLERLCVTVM
Outline: as §1

[16] = target: T10, ETV2 (Homo sapiens, UniProt O00321 1-342); settings: protein: recombinant; tags: N-terminal GST; dsDNA, one strand shown
T10 sequence: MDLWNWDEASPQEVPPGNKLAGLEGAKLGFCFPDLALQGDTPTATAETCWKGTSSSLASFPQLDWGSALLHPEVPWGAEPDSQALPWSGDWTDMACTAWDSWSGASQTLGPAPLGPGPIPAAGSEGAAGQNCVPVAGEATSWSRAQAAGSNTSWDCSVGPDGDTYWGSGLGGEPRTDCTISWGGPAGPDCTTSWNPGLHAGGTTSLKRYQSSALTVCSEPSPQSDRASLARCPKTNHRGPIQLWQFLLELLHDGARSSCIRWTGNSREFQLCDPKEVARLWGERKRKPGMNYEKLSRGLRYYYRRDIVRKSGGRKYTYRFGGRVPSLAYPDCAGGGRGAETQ
Outline: as §1

[17] = target: T11, ELF3 (Homo sapiens, UniProt P78545 1-371); settings: protein: recombinant; tags: N-terminal GST; dsDNA, one strand shown
T11 sequence: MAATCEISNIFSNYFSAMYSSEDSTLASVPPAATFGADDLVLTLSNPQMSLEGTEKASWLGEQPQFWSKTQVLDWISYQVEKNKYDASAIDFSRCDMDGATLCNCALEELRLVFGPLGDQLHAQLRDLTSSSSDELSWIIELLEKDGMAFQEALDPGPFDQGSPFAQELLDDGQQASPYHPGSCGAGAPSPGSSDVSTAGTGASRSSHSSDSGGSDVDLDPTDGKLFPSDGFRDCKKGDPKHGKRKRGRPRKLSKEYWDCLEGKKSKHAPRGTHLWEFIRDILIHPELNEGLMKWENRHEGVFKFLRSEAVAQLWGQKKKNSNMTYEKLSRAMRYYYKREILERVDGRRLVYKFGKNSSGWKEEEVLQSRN
Outline: as §1

[18] = target: CRX (Homo sapiens, UniProt O43186 1-299); settings: protein: recombinant; tags: N-terminal GST; dsDNA, one strand shown
Outline: as §1

[19] = target: ETV1 (Homo sapiens, UniProt P50549 1-477); settings: protein: recombinant; tags: N-terminal GST; dsDNA, one strand shown
Outline: as §1

Chain of CRX (O43186 whole entry): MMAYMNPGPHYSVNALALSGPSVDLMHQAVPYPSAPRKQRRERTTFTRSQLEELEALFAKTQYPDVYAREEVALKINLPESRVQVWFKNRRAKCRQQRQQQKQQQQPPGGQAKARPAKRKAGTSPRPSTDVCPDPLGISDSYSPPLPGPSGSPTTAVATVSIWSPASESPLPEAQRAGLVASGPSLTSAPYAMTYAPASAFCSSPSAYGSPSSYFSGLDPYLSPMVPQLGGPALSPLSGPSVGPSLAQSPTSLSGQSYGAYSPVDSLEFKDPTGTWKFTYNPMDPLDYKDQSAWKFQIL
Chain of ELF1 (P32519 whole entry): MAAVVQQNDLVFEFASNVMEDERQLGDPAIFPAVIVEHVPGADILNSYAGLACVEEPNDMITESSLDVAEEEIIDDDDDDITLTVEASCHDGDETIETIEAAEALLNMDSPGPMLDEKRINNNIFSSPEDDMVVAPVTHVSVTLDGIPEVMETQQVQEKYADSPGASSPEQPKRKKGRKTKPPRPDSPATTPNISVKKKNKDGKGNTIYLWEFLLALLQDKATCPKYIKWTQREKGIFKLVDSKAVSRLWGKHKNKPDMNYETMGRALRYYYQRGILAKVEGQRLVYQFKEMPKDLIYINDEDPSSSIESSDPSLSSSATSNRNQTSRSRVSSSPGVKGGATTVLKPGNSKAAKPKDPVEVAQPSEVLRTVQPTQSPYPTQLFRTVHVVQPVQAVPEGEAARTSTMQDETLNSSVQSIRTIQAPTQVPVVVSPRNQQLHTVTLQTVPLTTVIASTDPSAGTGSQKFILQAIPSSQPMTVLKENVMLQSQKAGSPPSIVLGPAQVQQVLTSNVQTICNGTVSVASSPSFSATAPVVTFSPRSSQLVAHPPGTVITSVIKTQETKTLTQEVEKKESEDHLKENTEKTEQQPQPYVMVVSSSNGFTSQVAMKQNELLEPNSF
Chain of HSF1 (Q00613 whole entry): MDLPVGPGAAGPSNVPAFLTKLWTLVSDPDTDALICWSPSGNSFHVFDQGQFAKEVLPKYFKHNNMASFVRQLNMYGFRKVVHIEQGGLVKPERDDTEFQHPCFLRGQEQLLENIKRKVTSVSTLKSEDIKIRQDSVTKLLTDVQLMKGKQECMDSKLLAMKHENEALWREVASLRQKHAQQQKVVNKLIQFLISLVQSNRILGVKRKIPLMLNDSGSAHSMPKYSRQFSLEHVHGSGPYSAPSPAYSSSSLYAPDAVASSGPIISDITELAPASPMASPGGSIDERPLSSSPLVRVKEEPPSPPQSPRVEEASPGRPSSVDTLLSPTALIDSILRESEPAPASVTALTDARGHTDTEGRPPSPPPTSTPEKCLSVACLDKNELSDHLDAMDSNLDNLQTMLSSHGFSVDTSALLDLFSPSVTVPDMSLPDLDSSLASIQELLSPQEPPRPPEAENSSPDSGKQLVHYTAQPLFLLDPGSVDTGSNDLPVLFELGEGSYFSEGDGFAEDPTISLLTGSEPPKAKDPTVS
Chain of ETV5 (P41161 whole entry): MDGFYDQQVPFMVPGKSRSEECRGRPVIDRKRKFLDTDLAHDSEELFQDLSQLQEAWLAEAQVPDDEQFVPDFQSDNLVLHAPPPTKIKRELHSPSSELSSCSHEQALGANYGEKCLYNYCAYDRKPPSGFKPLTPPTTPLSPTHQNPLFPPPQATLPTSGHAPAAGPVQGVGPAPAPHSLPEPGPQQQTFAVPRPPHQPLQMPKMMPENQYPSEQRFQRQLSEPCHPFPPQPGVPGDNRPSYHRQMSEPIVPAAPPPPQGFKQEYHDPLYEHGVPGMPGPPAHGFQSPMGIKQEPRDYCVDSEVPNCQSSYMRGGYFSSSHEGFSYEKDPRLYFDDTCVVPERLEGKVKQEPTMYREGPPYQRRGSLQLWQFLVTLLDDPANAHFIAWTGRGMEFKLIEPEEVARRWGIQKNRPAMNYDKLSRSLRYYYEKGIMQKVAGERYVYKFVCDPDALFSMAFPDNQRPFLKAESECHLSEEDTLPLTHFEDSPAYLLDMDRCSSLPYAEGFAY
Chain of ELF4 (Q99607 whole entry): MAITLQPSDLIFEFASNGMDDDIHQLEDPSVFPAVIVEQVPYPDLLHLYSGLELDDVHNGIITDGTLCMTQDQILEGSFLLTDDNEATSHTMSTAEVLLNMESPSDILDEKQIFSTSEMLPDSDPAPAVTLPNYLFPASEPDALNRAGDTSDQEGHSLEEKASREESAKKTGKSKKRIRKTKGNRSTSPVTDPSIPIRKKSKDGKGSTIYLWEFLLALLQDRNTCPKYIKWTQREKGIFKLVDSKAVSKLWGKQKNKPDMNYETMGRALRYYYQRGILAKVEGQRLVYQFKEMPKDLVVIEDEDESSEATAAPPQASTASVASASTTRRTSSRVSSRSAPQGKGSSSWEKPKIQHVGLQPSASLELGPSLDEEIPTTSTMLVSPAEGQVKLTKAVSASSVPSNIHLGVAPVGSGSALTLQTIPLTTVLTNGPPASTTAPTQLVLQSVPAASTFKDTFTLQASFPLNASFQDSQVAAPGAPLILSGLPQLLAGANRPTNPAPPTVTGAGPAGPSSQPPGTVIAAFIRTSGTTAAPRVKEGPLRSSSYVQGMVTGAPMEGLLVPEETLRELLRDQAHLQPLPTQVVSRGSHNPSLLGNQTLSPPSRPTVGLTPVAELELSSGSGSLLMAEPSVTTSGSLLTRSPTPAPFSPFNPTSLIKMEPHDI
Chain of SPIB (Q01892 whole entry): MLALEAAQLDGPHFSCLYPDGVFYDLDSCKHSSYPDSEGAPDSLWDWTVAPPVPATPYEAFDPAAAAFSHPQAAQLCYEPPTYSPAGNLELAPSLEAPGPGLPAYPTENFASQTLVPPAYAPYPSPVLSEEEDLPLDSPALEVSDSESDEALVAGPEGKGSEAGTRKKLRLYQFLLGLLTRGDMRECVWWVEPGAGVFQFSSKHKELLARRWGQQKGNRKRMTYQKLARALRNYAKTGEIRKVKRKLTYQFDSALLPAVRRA
Chain of ETV1 (P50549 whole entry): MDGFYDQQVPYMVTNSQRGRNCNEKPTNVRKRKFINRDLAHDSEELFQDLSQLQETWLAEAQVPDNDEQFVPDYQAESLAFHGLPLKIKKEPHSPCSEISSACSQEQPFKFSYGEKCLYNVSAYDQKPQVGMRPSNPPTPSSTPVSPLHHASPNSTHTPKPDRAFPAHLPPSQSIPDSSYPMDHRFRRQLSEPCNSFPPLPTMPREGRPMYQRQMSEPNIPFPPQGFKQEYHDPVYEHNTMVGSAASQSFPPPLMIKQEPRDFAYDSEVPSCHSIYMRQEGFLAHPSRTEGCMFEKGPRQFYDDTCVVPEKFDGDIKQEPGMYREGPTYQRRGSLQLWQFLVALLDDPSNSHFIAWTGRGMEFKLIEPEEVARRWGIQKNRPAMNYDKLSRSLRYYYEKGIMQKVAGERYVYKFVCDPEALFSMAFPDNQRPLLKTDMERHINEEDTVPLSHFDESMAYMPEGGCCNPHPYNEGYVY

## CCTCTT
[1]
  binding signal: 1.5 fold enrichment (6-mer frequency, TF over GST control)
[2]
  binding signal: 1.45 fold enrichment (6-mer frequency, TF over GST control)
[3]
  binding signal: 1.6 fold enrichment (6-mer frequency, TF over GST control)
[4]
  binding signal: 1.68 fold enrichment (6-mer frequency, TF over GST control)
[5]
  binding signal: 1.5 fold enrichment (6-mer frequency, TF over GST control)
[6]
  binding signal: 1.71 fold enrichment (6-mer frequency, TF over GST control)
[7]
  binding signal: 2.57 fold enrichment (6-mer frequency, TF over GST control)
[8]
  binding signal: 1.67 fold enrichment (6-mer frequency, TF over GST control)
[9]
  binding signal: 1.66 fold enrichment (6-mer frequency, TF over GST control)
[10]
  binding signal: 1.58 fold enrichment (6-mer frequency, TF over GST control)
[11]
  binding signal: 1.68 fold enrichment (6-mer frequency, TF over GST control)
[12]
  binding signal: 1.4 fold enrichment (6-mer frequency, TF over GST control)
[13]
  binding signal: 1.52 fold enrichment (6-mer frequency, TF over GST control)
[14]
  binding signal: 1.56 fold enrichment (6-mer frequency, TF over GST control)
[15]
  binding signal: 1.56 fold enrichment (6-mer frequency, TF over GST control)
[16]
  binding signal: 1.75 fold enrichment (6-mer frequency, TF over GST control)
[17]
  binding signal: 1.32 fold enrichment (6-mer frequency, TF over GST control)
[18]
  binding signal: 1.81 fold enrichment (6-mer frequency, TF over GST control)
[19]
  binding signal: 1.55 fold enrichment (6-mer frequency, TF over GST control)
